Unmarked numbers belong to inactive results. Inconclusive results are not listed. The source made the active and inactive calls. Unless noted, calls come from the whole dose curve; as a rule, active = well fitted curve in the direction sought with a large enough effect; inconclusive = small, poorly fitted or top-dose-only effect, or another doubt; inactive = no such curve, though single readings can be large; an effect the other way counts as inactive or inconclusive.

Experimental findings from PubChem BioAssay (NCATS) are described below.

The subject of assay [1] is SKOV3. In words: Primary qHTS to identify gynecologic anti-cancer compounds using libraries of approved drugs and bioactive compounds (AID 1345084). Note: % is set by controls: 0 for no effect and ±100 for the full control effect; nearly all actives have a fitted effect of over 55% in size. The conditions noted are these: Gynecologic cancer cell panel viability, ATPlite luminescence, 48 h; series mostly up to 57.5 µM. The gist of the method:
(§1)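 Five-concentration response, 48 h; readout is ATP-driven luciferase luminescence.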

The test system of assay [2] is Tov-21-G. The description is as above. The conditions noted are these: Gynecologic cancer cell panel viability, ATPlite luminescence, 48 h; series mostly up to 57.5 µM. Put shortly: as §1
Assay [3] concerns Tov112D. Described as above. The conditions noted are these: Gynecologic cancer cell panel viability, ATPlite luminescence, 48 h; series mostly up to 57.5 µM. The gist of the method:
as §1

The nature of assay [4]: Drug repurposing screens with cells derived from glioblastoma tumor samples (AID 1345199). For activity, negative = cell killing: % is set by controls: 0 for no effect and ±100 for the full control effect. Note: nearly all actives have a fitted effect of over 40% in size. Note: potency is the fitted concentration of half-maximal effect. The conditions noted are these: GBM patient neurospheres viability, ATP luminescence, 48 h. Put shortly: (§2)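 Primary testing used CD133+ neurospheres from four GBM patients, seven concentrations, 48 h exposure and ATP-based viability; confirmation added three slower-growing patient lines.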

For assay [5], the system named is astro. The assay is described as above. The conditions noted are these: viability, ATP luminescence, 48 h; series mostly up to 45.9 µM. Put shortly:
as §2

The target in assay [6] is Nuclear receptor subfamily 1 group I member 2 (Rattus norvegicus) (UniProt Q9R1A7). In words: qHTS assay for small molecule activators of the rat pregnane X receptor (rPXR) signaling pathway (AID 651751; call rule not given here; note: 0% is about no effect). The conditions noted are these: rPXR reporter cells, luciferase (One-Glo), 24 h.
Assay [7] can be described thus: qHTS assay for small molecule activators of the human pregnane X receptor (PXR) signaling pathway (AID 720659; call rule not given here; note: 0% is about no effect).
Assay [8] is described as follows: qHTS assay to identify inhibitors of the type 1 interferon - major histocompatibility complex class I in skeletal muscle: Counter screen cell viability and HiBit confirmation (AID 1347412). Note: % is set by controls: 0 for no effect and ±100 for the full control effect; nearly all actives have a fitted effect of over 60% in size. The conditions noted are these: iHSKM muscle cells + IFN-b, HiBiT or CellTiter-Glo, 24 h; Viability, at 45.9 µM (top of the series). The gist of the method: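 HLA-B*08:01–HiBiT knock-in immortalized human myoblasts (C25cl48) stimulated with 4.0 ng/ml human IFN-beta and dosed with compound in a 12-point 1:3 titration (top final 46 uM). After 24 hrs at 37 C, HiBiT lytic luminescence or CellTiter Glo ATP read out.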

[9] abbreviates: at 45.9 µM (top of the series), tumour line B.
Where [10] appears, read: at 45.9 µM (top of the series), tumour line D.
[11] abbreviates: at 46 µM (top of the series), tumour line A.
Setting [12] is: at 46.1 µM (top of the series), tumour line C.

Sequence of Nuclear receptor subfamily 1 group I member 2 (Rattus norvegicus) (Q9R1A7 whole entry, looked up): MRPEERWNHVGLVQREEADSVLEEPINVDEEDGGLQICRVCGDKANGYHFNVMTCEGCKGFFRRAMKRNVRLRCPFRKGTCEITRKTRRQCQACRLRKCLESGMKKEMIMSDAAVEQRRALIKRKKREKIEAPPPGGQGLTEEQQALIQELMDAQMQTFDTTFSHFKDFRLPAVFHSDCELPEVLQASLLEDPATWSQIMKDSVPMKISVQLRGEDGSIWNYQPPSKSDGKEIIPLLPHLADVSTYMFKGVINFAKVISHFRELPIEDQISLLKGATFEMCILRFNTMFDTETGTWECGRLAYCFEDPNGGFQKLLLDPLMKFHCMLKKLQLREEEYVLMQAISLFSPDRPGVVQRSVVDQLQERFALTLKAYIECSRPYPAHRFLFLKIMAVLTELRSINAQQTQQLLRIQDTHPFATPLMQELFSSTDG

On to `O=C1C(c2[nH]c3ccccc3c2O)=Nc2ccccc21`, for which the compound was classed as inactive in assay [1], in assay [2], in assay [3], in assay [5] and in assay [7]. Besides, the activity, negative = cell killing in assay [4] (setting [9]) was -10%; in assay [4] (setting [10]), -9.74%; in assay [4] (setting [11]), -34.1%; in assay [4] (setting [12]) it was -13.3%. For the same compound, in assay [6], the max response was 2.85%.
`CCOC(=O)[C@H](CCc1ccccc1)N[C@@H](C)C(=O)N1CCC[C@H]1C(=O)O`: the compound was classed as inactive in assay [1], in assay [2], in assay [3] and in assay [5]. Further, the activity, negative = cell killing was -10.1% in assay [4] (setting [9]), -16.5% in assay [4] (setting [10]), -13.8% in assay [4] (setting [11]) and -21.6% in assay [4] (setting [12]).
Consider `OC(CCN1CCCC1)(c1ccccc1)C1CCCCC1` (centres undefined), for which the compound was called inactive in assay [1], in assay [2], in assay [3] and in assay [5]. Further, the activity, negative = cell killing in assay [4] (at 20 µM (top of the series), tumour line C) is 3.06%; in assay [4] (at 21.2 µM (top of the series), tumour line B), -6.65%; in assay [4] (at 21.2 µM (top of the series), tumour line D), -11.6%.
On to `Cc1c(I)c(=O)n(-c2ccccc2)n1C`, for which the outcome in assay [1], in assay [2], in assay [3] and in assay [5] was inactive. In addition, the activity, negative = cell killing is -4.2% in assay [4] (setting [9]), -14% in assay [4] (setting [10]), -24.2% in assay [4] (setting [11]) and 3.68% in assay [4] (setting [12]).
Turning to `CCCC(O)C(CC)CO` (centres undefined), the compound was classed as inactive in assay [1], in assay [2], in assay [3], in assay [5] and in assay [7]. In addition, the activity, negative = cell killing in assay [4] (setting [9]) was -12.1%; in assay [4] (setting [10]), -1.2%; in assay [4] (setting [11]), -19.9%; in assay [4] (setting [12]), 1.39%. For the same compound, the max response in assay [6] was 7.37%.
As for `CCCCCC(N)=O`, the result in assay [1], in assay [2], in assay [3], in assay [5] and in assay [7] was inactive. The activity, negative = cell killing in assay [4] (setting [9]) is -6.65%; in assay [4] (setting [10]) it was -23.8%; in assay [4] (setting [11]), -18.7%; in assay [4] (setting [12]), -14.8%. Besides, the max response in assay [6] was 8.83%.
With `NCC1CCC(C(=O)Oc2ccc(CCC(=O)O)cc2)CC1` (centres undefined), the compound was called inactive in assay [1], in assay [2], in assay [3] and in assay [5]. Moreover, the activity, negative = cell killing in assay [4] (setting [9]) is -0.713%; in assay [4] (setting [10]) it was -15%; in assay [4] (setting [12]), 8.61%.
With `CCCCOC(=O)c1ccc(N)cc1`, the compound was classed as inactive in assay [1], in assay [2], in assay [3], in assay [5] and in assay [8]. Besides, the activity, negative = cell killing in assay [4] (setting [10]) is -24.9%. Besides, the Potency is 11.2 µM (active) in assay [4] (tumour line A), 12.6 µM (active) in assay [4] (tumour line B) and 16.4 µM (active) in assay [4] (tumour line C). Moreover, the max response in assay [6] was 15.7%.
In the case of `Cc1cc(OI)c(C(C)C)cc1-c1cc(C(C)C)c(OI)cc1C`, the call in assay [1], in assay [2], in assay [3] and in assay [5] was inactive. In addition, the activity, negative = cell killing in assay [4] (setting [9]) is -6.87%; in assay [4] (setting [10]), -13.4%; in assay [4] (setting [12]), 33.1%.
Consider `C[C@@H](c1ncncc1F)C(O)(Cn1cncn1)c1ccc(F)cc1F` (some centres undefined), for which the compound was called inactive in assay [1], in assay [2], in assay [3] and in assay [5]. Besides, the results for the activity, negative = cell killing in assay [4] (setting [9]), in assay [4] (setting [10]) and in assay [4] (setting [12]) were -6.32%, -23.3% and 6.65%, respectively.
Regarding `N[C@@H](Cc1ccc(O)cc1)C(=O)O`, the activity change, negative = cytotoxicity is -0.073% [at 11.6 µM] in assay [1], 5.15% [at 11.6 µM] in assay [2] and 8.21% [at 11.6 µM] in assay [3]. Further, the activity, negative = cell killing in assay [4] (setting [9]) is -2.51%; in assay [4] (setting [10]) it was -14.6%; in assay [4] (setting [11]), -11%; in assay [4] (setting [12]) it was 37.9%. For the same compound, the outcome in assay [5] was inactive.
As to `CC(C)=CCC/C(C)=C/CO`, the result in assay [1], in assay [2], in assay [3] and in assay [5] was inactive. For the same compound, the activity, negative = cell killing in assay [4] (setting [9]) was -6.27%; in assay [4] (setting [10]), 1.11%; in assay [4] (setting [11]) it was -25.2%; in assay [4] (setting [12]) it was 8.23%. The max response in assay [6] was 1.1%.
With `Cc1ccc(S(=O)(=O)NC(=O)NC2CCCCCCC2)cc1`, the outcome in assay [1], in assay [2], in assay [3] and in assay [5] was inactive. For the same compound, the activity, negative = cell killing in assay [4] (setting [9]) is -4.76%; in assay [4] (setting [10]) it was 3.34%; in assay [4] (setting [11]), -27.8%.
For `Cc1cccc(Nc2ccccc2C(=O)O)c1C`, the compound was classed as inactive in assay [1], in assay [2] and in assay [3]. Moreover, the activity, negative = cell killing was -15.4% in assay [4] (setting [9]), -14.4% in assay [4] (setting [10]), -20% in assay [4] (setting [11]) and -15.4% in assay [4] (setting [12]). Besides, the max response in assay [6] is 2.62%.
In the case of `Cc1c(C(=O)NCCO)[n+](=O)c2ccccc2n1[O-]`, the compound was called inactive in assay [1], in assay [2], in assay [3], in assay [5] and in assay [7]. Also, the activity, negative = cell killing is -6.85% in assay [4] (setting [9]), -27.6% in assay [4] (setting [10]), -29.3% in assay [4] (setting [11]) and -6.62% in assay [4] (setting [12]). The max response in assay [6] is 1.89%.
Turning to `CC(=O)Nc1ccc(C(=O)O)cc1`, the compound was called inactive in assay [1], in assay [2], in assay [3], in assay [5] and in assay [7]. The activity, negative = cell killing is -15.7% in assay [4] (setting [9]), 14.1% in assay [4] (setting [10]), -33.2% in assay [4] (setting [11]) and -22.1% in assay [4] (setting [12]). For the same compound, the max response in assay [6] is 0.613%.
With `COC(=O)N/N=C/c1c[n+]([O-])c2ccccc2[n+]1[O-]`, the compound was classed as inactive in assay [1], in assay [2], in assay [3] and in assay [5]. In addition, the activity, negative = cell killing in assay [4] (setting [9]) was 3.32%; in assay [4] (setting [10]) it was -10.1%; in assay [4] (setting [11]) it was -9.78%; in assay [4] (setting [12]), 2.7%.
Regarding `CC(=O)NS(=O)(=O)c1ccc(N)cc1`, the call in assay [1], in assay [2], in assay [3], in assay [5] and in assay [7] was inactive. The activity, negative = cell killing in assay [4] (setting [9]) is -8.29%; in assay [4] (setting [10]), -18.7%; in assay [4] (setting [11]), -22.6%; in assay [4] (setting [12]) it was -4.02%. For the same compound, the max response in assay [6] is -2.2%.
